Measurements taken from PubChem BioAssay (NCATS).
Results filed as inconclusive are left out. A call without a number means that no potency is given here. Unmarked numbers belong to inactive results. Calls of active or inactive are those of the source. The call rests on the fitted dose curve.

target: Nucleoprotein (Lymphocytic choriomeningitis virus (strain Armstrong)) (UniProt P09992); experiment: qHTS for Inhibitors of the Functional Ribonucleoprotein Complex (vRNP) of Lymphocytic Choriomeningitis Arenaviruses (LCMV): LCMV Primary Screen - GLuc reporter signal (AID 1347086); settings: LCMV minigenome vRNP cell assay, Gaussia luciferase reporter; series mostly up to 57.5 µM; further: nearly all actives have a fitted effect of over 70% in size
Sequence (P09992 whole entry, looked up): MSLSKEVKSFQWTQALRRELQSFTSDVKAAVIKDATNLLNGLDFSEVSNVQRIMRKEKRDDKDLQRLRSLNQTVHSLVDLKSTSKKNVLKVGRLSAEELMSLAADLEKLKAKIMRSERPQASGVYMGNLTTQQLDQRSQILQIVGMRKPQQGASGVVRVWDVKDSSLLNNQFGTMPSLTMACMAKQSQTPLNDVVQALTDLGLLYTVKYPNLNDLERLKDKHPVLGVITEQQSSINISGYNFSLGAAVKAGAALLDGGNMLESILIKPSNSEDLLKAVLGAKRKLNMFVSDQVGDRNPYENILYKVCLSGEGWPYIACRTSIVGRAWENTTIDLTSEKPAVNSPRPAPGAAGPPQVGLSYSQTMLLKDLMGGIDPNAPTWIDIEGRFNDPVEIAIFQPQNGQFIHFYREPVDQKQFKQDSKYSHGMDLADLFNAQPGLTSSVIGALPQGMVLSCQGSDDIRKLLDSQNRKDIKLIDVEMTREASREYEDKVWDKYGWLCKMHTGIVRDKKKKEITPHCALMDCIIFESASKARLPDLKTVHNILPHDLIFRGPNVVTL
Potency means the concentration at half of the fitted maximal effect.

**Q.** With `C=C1C[C@@]23CC4C5[C@@]6(C)C[C@H](O)C[C@@]57C2[C@H](O)[C@@H]1[C@H](O)[C@H]3[C@H]7N4C6` as the compound, how does the Potency read?
**A.** Its Potency is “inactive”.

**Q.** How did the Potency turn out when `CCOC(=O)/C=C/c1ccccc1` was run?
**A.** The Potency was “inactive”.

**Q.** Which Potency does the source give for `O=C1CCC[C@H]2[C@H]3CCCN4CCCC(=CN12)[C@@H]34` here?
**A.** Its Potency is “inactive”.

**Q.** For `COc1cc2c(c(OC)c1OC)-c1c(cc3c(c1OC)OCO3)[C@@H](OC(C)=O)[C@H](C)[C@H](C)C2`, which Potency is on record?
**A.** Its Potency is “inactive”.

**Q.** `C[C@@H](Cc1cc2c(c(C(N)=O)c1)N(CCCO)CC2)NCCOc1ccccc1OCC(F)(F)F` was tested. Which Potency did it give?
**A.** Its Potency is “inactive”.

**Q.** How did the Potency turn out when `CCCCCCCC/C=C/CCCOC(C)=O` was run?
**A.** The Potency was “inactive”.

**Q.** How did the Potency turn out when `CC(=O)OC1c2c(ccc3ccc(=O)oc23)OC(C)(C)C1OC(=O)CC(C)C` (centres undefined) was run?
**A.** The Potency was “inactive”.

**Q.** `C=C1C[C@H](O[C@@H]2O[C@H](CO)[C@@H](O)[C@H](O)[C@H]2O)[C@@H]2[C@H](OC(=O)[C@H]2C)[C@H]2[C@H](C)[C@@H](O)C[C@@H]12` was tested. Which Potency did it give?
**A.** Its Potency is “inactive”.

**Q.** With `N[C@H](C(=O)O)c1ccc(O)c(C(=O)O)c1` as the compound, how does the Potency read?
**A.** Its Potency is “inactive”.

**Q.** `C=C1CCC2C(C)(C)[C@@H](O)CC[C@@]2(C)[C@@H]1COc1ccc2ccc(=O)oc2c1` (some centres undefined) was tested. Which Potency did it give?
**A.** Its Potency is “inactive”.

**Q.** Which Potency does the source give for `COc1ccc(C(=O)OC2CC3CCC(C2)[N+]3(C)[O-])cc1OC` (centres undefined) here?
**A.** Its Potency is “inactive”.

**Q.** How did the Potency turn out when `Cc1c(O)c2ccccc2oc1=O` was run?
**A.** The Potency was “inactive”.

**Q.** How did the Potency turn out when `CC(=O)OCC1=C(C(=O)O)N2C(=O)[C@@H](NC(=O)Cc3ccccc3)[C@H]2SC1` was run?
**A.** The Potency was “inactive”.

**Q.** For `CCOC(=O)Cc1ccccc1`, which Potency is on record?
**A.** The Potency was “inactive”.

**Q.** For `COC1CC(C)C(OC)c2cc(O)cc(c2O)NC(=O)C(C)=CC=CC(C)C(OC(N)=O)C(C)=CC(C)C1OC` (centres undefined), which Potency is on record?
**A.** The Potency was “inactive”.

**Q.** For `COC(=O)c1ccccc1-n1c(C)nc2ccccc2c1=O`, which Potency is on record?
**A.** The Potency was “inactive”.

**Q.** `C[C@]12CCC3C(CC[C@H]4C[C@H](O)CC[C@]34C)C1C[C@H](O)[C@@H]2O` (some centres undefined) was tested. Which Potency did it give?
**A.** Its Potency is “inactive”.

**Q.** With `O=Cc1ccc(O)cc1O` as the compound, how does the Potency read?
**A.** The Potency was “inactive”.

**Q.** Which Potency does the source give for `CS[C@H]1SC[C@@H]2C(=O)N(C)[C@H](C(C)C)C(=O)OC[C@H](NC(=O)c3cnc4ccccc4n3)C(=O)N[C@H](C)C(=O)N(C)[C@@H]1C(=O)N(C)[C@H](C(C)C)C(=O)OC[C@H](NC(=O)c1cnc3ccccc3n1)C(=O)N[C@H](C)C(=O)N2C` here?
**A.** The Potency was 17.2 nM (active).

**Q.** Which Potency does the source give for `COc1cc(C(=O)OC2CC3CCC2(C)C3(C)C)ccc1OC(C)=O` (centres undefined) here?
**A.** The Potency was “inactive”.

**Q.** `CCCCC[C@H](O)/C=C/[C@H]1OC(O)C[C@H](O)[C@@H]1C/C=C\CC(=O)O` (some centres undefined) was tested. Which activity change, negative = inhibition did it give?
**A.** Its activity change, negative = inhibition is 5.45% [at 0.757 µM].

**Q.** `CC1=C2C(=O)OC(c3ccoc3)C2(C)CCC1` (centres undefined) was tested. Which Potency did it give?
**A.** The Potency was “inactive”.

**Q.** How did the Potency turn out when `COc1c2ccc(OCC/C(C)=C/C(=O)C=C(C)C)cc2nc2occc12` was run?
**A.** Its Potency is “inactive”.

**Q.** Which Potency does the source give for `c1ccc2nc(-c3ccc4c(c3)OCO4)ccc2c1` here?
**A.** Its Potency is “inactive”.

**Q.** For `COc1cc(OC)c2ccc(=O)oc2c1`, which Potency is on record?
**A.** The Potency was “inactive”.

**Q.** How did the Potency turn out when `CC(=O)O` was run?
**A.** The Potency was “inactive”.

**Q.** `CC(=O)O[C@@H]1[C@H](OC(=O)CC(C)C)c2c(ccc3ccc(=O)oc23)OC1(C)C` was tested. Which Potency did it give?
**A.** The Potency was “inactive”.

**Q.** Which Potency does the source give for `Cc1[nH]c(C=C2C(=O)Nc3ccc(S(=O)(=O)Cc4c(Cl)cccc4Cl)cc32)c(C)c1C(=O)N1CCC[C@H]1CN1CCCC1` here?
**A.** Its Potency is “inactive”.

**Q.** `CC(=O)Oc1ccc2c(C)cc(=O)oc2c1` was tested. Which Potency did it give?
**A.** Its Potency is “inactive”.

**Q.** `O=C(/C=C/c1ccc(O)cc1)OC[C@H]1O[C@@H](Oc2c(-c3ccc(O)cc3)oc3cc(O)cc(O)c3c2=O)[C@H](O)[C@@H](O)[C@@H]1O` was tested. Which Potency did it give?
**A.** The Potency was “inactive”.

**Q.** How did the Potency turn out when `CC[C@H](C)C(=O)N[C@H]1CCCN1C(=O)/C=C/c1ccccc1` was run?
**A.** Its Potency is “inactive”.

**Q.** For `N#CC(=C1Nc2ccccc2S1)c1ccnc(OCc2ccc(CN3CCOCC3)cc2)n1`, which Potency is on record?
**A.** The Potency was 1720 nM (active).

**Q.** Which Potency does the source give for `COc1cc(C(=O)O[C@@H]2CC3CC[C@]2(C)C3(C)C)ccc1O` here?
**A.** The Potency was “inactive”.

**Q.** How did the Potency turn out when `Cn1c2ccccc2c2c3c(c4c5ccccc5n(CCC#N)c4c21)CNC3=O` was run?
**A.** The Potency was 6110 nM (active).

**Q.** With `C[C@]12C=CC(=O)C=C1CC[C@@H]1[C@@H]2[C@@H](O)C[C@@]2(C)[C@@H]1CC[C@]2(O)C(=O)CO` as the compound, how does the Potency read?
**A.** Its Potency is “inactive”.

**Q.** `C=CCc1c(OC)ccc2ccc(=O)oc12` was tested. Which Potency did it give?
**A.** The Potency was “inactive”.

**Q.** For `C=CC(C)(CCC=C(C)C)OC(=O)c1ccccc1` (centres undefined), which Potency is on record?
**A.** Its Potency is “inactive”.

**Q.** For `COc1cc2c(=O)c(-c3ccc(O)cc3)coc2cc1OC1OC(CO)C(O)C(O)C1O` (centres undefined), which Potency is on record?
**A.** Its Potency is “inactive”.

**Q.** For `O=c1cc(-c2ccc(O)cc2)oc2c([C@@H]3O[C@H](CO)[C@@H](O)[C@H](O)[C@H]3O)c(O)c([C@@H]3O[C@H](CO)[C@@H](O)[C@H](O)[C@H]3O)c(O)c12`, which Potency is on record?
**A.** Its Potency is “inactive”.
